Source: PubChem BioAssay (NCATS)
Values joined by “and” are separate entries in the source; they are usually repeats but may differ in a detail not shown here. Equal values may be shown once. Results filed as inconclusive are left out. The source holds several records for some structures; these can differ, active in one and inactive in another. Active and inactive are the calls of the source. Unless noted, the call rests on the fitted dose curve; in most records, active means well fitted curve in the direction sought with a large enough effect; inconclusive means small, poorly fitted or top-dose-only effect, or another doubt; inactive means no such curve, though single readings can be large; an effect the other way counts as inactive or inconclusive.

How the values were obtained:
[1] = target: Cytochrome P450 2C19 (Homo sapiens) (UniProt P33261); test: qHTS Assay for Inhibitors and Substrates of Cytochrome P450 2C19 (AID 899); further: nearly all actives have a fitted effect of over 60% in size; further: potency means the concentration at half of the fitted maximal effect
Outline: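 5nM enzyme + 10uM Luciferin-H EGE (=KM), 50mM KPO4; cpd pin-transferred, 10 min 37C; NADPH regen, 60 min 37C; stopped w/ luciferin detection reagent, 20 min; luminescence. Normalized to 57uM ketoconazole (AC100).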

[2] = Cell Viability - HUV-EC-C (AID 542); further: nearly all actives have a fitted effect of over 35% in size; further: potency means the concentration at half of the fitted maximal effect
Outline: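 qHTS cytotoxicity: HUV-EC-C, 1000 cells/well, 5 hr settle, compound 40 hr 37 °C, CellTiter-Glo, luminescence. AC50 via Hill equation.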

[3] = Cell Viability - SH-SY5Y (AID 544); conditions: SH-SY5Y neuroblastoma cell viability; viability change, negative = cytotoxic: at 92.2 µM (top of the series); further: nearly all actives have a fitted effect of over 55% in size; further: potency means the concentration at half of the fitted maximal effect
Outline: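 Luminescent ATP read-out (CellTiter-Glo) measures loss of viable SH-SY5Y neuroblastoma cells after 40 hr compound exposure at 37 °C. AC50 values derive from standard Hill modelling of qHTS concentration-response data.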

[4] = Cellular Toxicity (caspase-3) HUV-EC-C (AID 656)
Outline: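 qHTS; HUV-EC-C, 1000 cells/well; 5 hr settle, 16 hr cmpd, 37°C; Caspase-Glo 3/7, 20 min RT; luminescence. Norm: DMSO = 0%, tamoxifen 100 uM = 100%. Hill-fit AC50.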

[5] = Cellular Toxicity (caspase-3) BJ (AID 658);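 further: 0% = DMSO basal and 100% = 10 µM staurosporine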
Outline: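 Readout: Caspase-Glo 3/7 luminescence increase in BJ cells after 16 hr treatment at 37 °C. Staurosporine and tamoxifen served as positive controls; AC50 values came from Hill modelling of data normalized to DMSO and 10 uM staurosporine.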

[6] = Cellular Toxicity (caspase-3) MRC-5 (AID 659);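 further: 0% = DMSO basal and 100% = 10 µM staurosporine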
Outline: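 Concentration-dependent caspase 3/7 activation is measured in human normal lung fibroblasts (MRC-5) following 16-hour treatment. AC50 values come from standard Hill-equation modeling of luminescence normalized to DMSO and 10 uM staurosporine.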

[7] = Cellular Toxicity (caspase-3) Mesangial (AID 660); conditions: Potency: caspase-3 activation;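 further: combined caspase 3 and 7 activity read by Caspase-Glo luminescence; cells exposed to compound for 16 h before the caspase read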; further: potency means the concentration at half of the fitted maximal effect
Outline: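 Mesangial cells, 1000/well, 5 h settle at 37 °C; compound 16 h, 37 °C; Caspase-Glo 3/7 reagent 20 min RT; luminescence. Norm.: DMSO = 0%, tamoxifen 100 uM = 100%. AC50, Hill fit.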

[8] = Cellular Toxicity (caspase-3) Hek293 (AID 664); conditions: HEK293 caspase-3 activation, DMSO = 0%, 100 µM tamoxifen = 100%; at 92.2 µM (top of the series);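 further: cells exposed to compound for 16 h at 37 °C before readout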
Outline: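 Cells plated, 5 hr at 37 °C; compounds added; 16 hr at 37 °C; Caspase-Glo 3/7 reagent, 20 min RT; luminescence read. Activation expressed relative to DMSO and 100 uM tamoxifen, AC50 by Hill model.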

[9] = Cellular Toxicity (caspase-3) N2a (AID 665);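 further: compound exposure lasted 16 h at 37 °C before readout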
Outline: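 N2a cells, 1500/well, 5 h settle at 37 °C; cpd 16 h, 37 °C; Caspase-Glo 3/7, 1 h RT; luminescence. Norm: DMSO = 0, 10 uM staurosporine = 100%. AC50, Hill fit.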

[10] = Cell Viability - LYMP1-003 - Assay at 24 hr (AID 963); further: potency means the concentration at half of the fitted maximal effect;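 on viability change, negative = cytotoxic: plate controls were DMSO only for no effect and tetraoctylammonium bromide positive control for full effect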
Outline: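 Cells seeded at 2500/well, 5 hr at 37 C; compounds added; 24 hr at 37 C; CellTiter-Glo added, 30 min room temperature; luminescence read. Decrease in ATP taken as cytotoxicity, AC50 from Hill modelling.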

[11] = Cell Viability - LYMP2-003 (AID 965);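 further: cells exposed to compounds for 24 h before reading; nearly all actives have a fitted effect of over 50% in size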; further: potency means the concentration at half of the fitted maximal effect
Outline: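 Seed 2500 lymphoblastoid cells/well; incubate 5 hr, 37 C; add compounds; incubate 24 hr, 37 C; add CellTiter-Glo, 30 min RT; read luminescence. AC50 from Hill fit.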

[12] = Cell Viability - LYMP2-015 (AID 971); further: nearly all actives have a fitted effect of over 55% in size; further: potency means the concentration at half of the fitted maximal effect
Outline: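 Luminescent ATP read-out (CellTiter-Glo) served as the viability measure after lymphoblastoid cells were exposed to compounds for 24 hours at 37 C. Concentration-response data were fitted with the Hill equation to give AC50.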

[13] = Cell Viability - LYMP2-019 (AID 973); further: nearly all actives have a fitted effect of over 55% in size; further: potency means the concentration at half of the fitted maximal effect
Outline: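 Luminescent ATP read-out (CellTiter-Glo, 30 min room temperature) served as the viability measure after 24 hr treatment of lymphoblastoid cells at 37 C. Concentration-response data were fitted to the Hill equation for AC50.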

[14] = Cell Viability - LYMP2-016 (AID 984); further: nearly all actives have a fitted effect of over 55% in size; further: potency means the concentration at half of the fitted maximal effect
Outline: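 Cells were seeded at 2500 per well and rested 5 hr before a 24 hr compound exposure at 37 C. Viability was then gauged as cellular ATP by luciferase luminescence, with AC50 values fitted to the Hill equation.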

[15] = Cell Viability - LYMP2-018 (AID 985); further: nearly all actives have a fitted effect of over 50% in size; further: potency means the concentration at half of the fitted maximal effect
Outline: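 Luminescent ATP signal (CellTiter-Glo, read after 30 min at room temperature) reports viable cells after 24 hr compound treatment at 37 C. Concentration-response data were fitted to the standard Hill equation for AC50.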

[16] = qHTS assay for cell viability of HEK293 cells (AID 743288); conditions: ATP luminescence (CellTiter-Glo), 18 h; max response: stronger effect = lower value; further: nearly all actives have a fitted effect of over 50% in size; further: potency means the concentration at half of the fitted maximal effect; on max response: on the % scale 0 is the no-effect control and ±100 the full control effect
Outline: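 HEK293 parental, 2,000 cells/well; ≥5 h pre-incubation 37 C; pintool compound addition; 18 h, 37 C; CellTiter-Glo 30 min RT; luminescence read.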

[17] = qHTS assay for cell viability of the p53RE-bla HCT-116 cell line (AID 743292); further: nearly all actives have a fitted effect of over 55% in size; further: potency means the concentration at half of the fitted maximal effect
Outline: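 CellSensor p53RE-bla HCT-116 cells (4,000/well) pre-incubated 5 h at 37 C, then exposed to compounds in DMSO for 16 h at 37 C. Viability read as ATP content by CellTiter-Glo luminescence after 30 min at room temperature.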

[18] = Cell Viability - Hek293 (AID 427;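 active means compounds whose dose-response curve shows a full or clear partial loss of cell viability, called from curve shape rather than a numeric limit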;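 further: potency means the concentration at half of the fitted maximal effect; cells exposed to compound for 40 hours at 37 °C before reading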); conditions: qHTS
Outline: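 Luminescent ATP read-out (CellTiter-Glo, 20 min RT) after 40 hr compound exposure at 37 °C in complete medium. Signal normalized to DMSO (basal) and 100 uM tamoxifen (100% inhibition); concentration-response fitted with the standard Hill equation to give AC50.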

[19] = Cell Viability - SK-N-SH (AID 435; calls by dose curve;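 further: potency means the concentration at half of the fitted maximal effect; compound exposure lasted 40 h at 37 °C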); conditions: SK-N-SH neuroblastoma cell viability qHTS
Outline: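 Luminescent ATP signal served as the viability read-out after 40 hours of compound treatment of human neuroblastoma SK-N-SH cells. Concentration-response data, scaled between DMSO and 100 uM tamoxifen, gave AC50 values by standard Hill modeling.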

[20] = target: Tumor necrosis factor (Homo sapiens) (UniProt P01375); test: qHTS assay to identify small molecules that stimulate Tumor Necrosis Factor-alpha (TNF-alpha) secretion (AID 651757; active means well fitted curve in the direction sought with a large enough effect in the signal ratio; the % refers to the signal ratio; further: 0% is about no effect)
Outline: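 Read-out is HTRF, a TR-FRET sandwich of cryptate- and XL665-labeled anti-TNF-alpha antibodies detecting cytokine secreted by THP-1 cells. Cells had been incubated with test compounds at 37 C for 17 hrs beforehand.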

Chain of Tumor necrosis factor (Homo sapiens) (P01375 whole entry, looked up): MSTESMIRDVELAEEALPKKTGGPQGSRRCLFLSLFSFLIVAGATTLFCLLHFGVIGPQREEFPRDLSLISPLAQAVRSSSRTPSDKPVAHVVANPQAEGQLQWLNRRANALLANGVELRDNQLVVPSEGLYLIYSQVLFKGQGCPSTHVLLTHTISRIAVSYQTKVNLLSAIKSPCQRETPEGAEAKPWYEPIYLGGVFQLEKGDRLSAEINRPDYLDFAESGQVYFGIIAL
Chain of Cytochrome P450 2C19 (Homo sapiens) (P33261 whole entry, looked up): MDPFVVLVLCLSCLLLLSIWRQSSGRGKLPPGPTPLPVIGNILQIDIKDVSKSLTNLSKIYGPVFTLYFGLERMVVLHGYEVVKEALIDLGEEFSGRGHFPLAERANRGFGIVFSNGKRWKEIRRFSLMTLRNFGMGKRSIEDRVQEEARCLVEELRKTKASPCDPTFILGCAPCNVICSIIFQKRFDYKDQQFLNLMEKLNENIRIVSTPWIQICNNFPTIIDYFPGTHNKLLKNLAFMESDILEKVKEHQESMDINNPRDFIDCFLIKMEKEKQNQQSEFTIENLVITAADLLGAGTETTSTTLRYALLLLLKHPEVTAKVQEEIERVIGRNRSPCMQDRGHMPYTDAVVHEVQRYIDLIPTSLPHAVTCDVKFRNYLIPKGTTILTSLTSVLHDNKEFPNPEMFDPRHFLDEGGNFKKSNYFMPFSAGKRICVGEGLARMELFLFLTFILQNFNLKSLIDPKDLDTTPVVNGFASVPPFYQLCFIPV

C=C1C/C(=C\C)C(=O)O[C@@H]2CCN3CC=C(COC(=O)[C@]1(C)O)[C@H]23
inactive: Potency [1]

CC(C)CC(C)Nc1ccc(Nc2ccccc2)cc1 (configuration not stated)
inactive: outcome [4] | outcome [5] | outcome [6] | Potency [7] | caspase-3 activation [8] 12.2% | outcome [9] | max response [16] -21.7% | Potency [17]
active: Potency [2] 25.1 µM | Potency [3] 25.1 µM | Potency [10] 50.1 µM | Potency [11] 39.8 µM | Potency [12] 39.8 µM | Potency [13] 39.8 µM | Potency [14] 50.1 µM | Potency [15] 31.6 µM

O=C(O)C1C(C(=O)O)C2(Cl)C(Cl)=C(Cl)C1(Cl)C2(Cl)Cl (configuration not stated)
inactive: Potency [18] > 92 µM | Potency [19] > 92 µM | Potency [2] | Potency [3] | outcome [4] | outcome [5] | outcome [6] | Potency [7] | caspase-3 activation [8] 1.7% | outcome [9] | Potency [10] | Potency [11] | Potency [12] | Potency [13] | Potency [14] | Potency [15] | Potency [20] | max response [16] 0.0125% | Potency [17]

OC(c1ccc(Cl)cc1)(c1ccc(Cl)cc1)C(Cl)(Cl)Cl
inactive: Potency [18] > 92 µM | Potency [19] > 92 µM | Potency [2] | Potency [3] | outcome [4] | outcome [5] | outcome [6] | Potency [7] | outcome [9] | Potency [10] | Potency [11] | Potency [12] | Potency [13] | Potency [14] | Potency [15] | Potency [20] | max response [16] 0.684% and -14.8%
active: Potency [17] 50.1 µM

Cc1ccc(O)cc1C
inactive: Potency [18] > 92 µM | Potency [19] > 92 µM | max response [16] 6.02%

C[C@H]1CC[C@]2(NC1)O[C@@H]1C[C@@H]3[C@@H]4CC=C5C[C@H](O)CC[C@@]5(C)[C@H]4CC[C@@]3(C)[C@H]1[C@@H]2C
inactive: Potency [1]

Clc1ccc(C(c2ccc(Cl)cc2)C(Cl)Cl)cc1
active: Potency [18] 45.4 µM | Potency [19] 43.5 µM | Potency [3] 31.6 µM | Potency [7] 31.6 µM | caspase-3 activation [8] 127%
inactive: Potency [2] | outcome [5] | outcome [6] | Potency [11] | Potency [12] | Potency [13] | Potency [14] | Potency [15] | Potency [20]

C#CCO
inactive: Potency [18] > 92 µM | Potency [19] > 92 µM | Potency [2] | Potency [3] | outcome [4] | outcome [5] | outcome [6] | Potency [7] | caspase-3 activation [8] 1.98% | outcome [9] | Potency [10] | Potency [11] | Potency [12] | Potency [13] | Potency [14] | Potency [15] | Potency [20] | max response [16] -6.13% | Potency [17]

O=C1C2(Cl)C3(Cl)C4(Cl)C(Cl)(Cl)C5(Cl)C3(Cl)C1(Cl)C5(Cl)C24Cl (configuration not stated)
inactive: outcome [4] | outcome [6] | outcome [9] | Potency [20] | max response [16] -22.6% and -16.2%
70.8 µM (active) and inactive: Potency [17]
active: Potency [18] 30.2 µM and 47.2 µM | Potency [19] 33.3 µM and 51.3 µM | Potency [2] 31.6 µM and 63.1 µM | Potency [3] 31.6 µM | viability change, negative = cytotoxic [3] -93.4% | caspase-3 activation [8] 112% and 177% | Potency [10] 31.6 µM and 50.1 µM | Potency [11] 39.8 µM | Potency [13] 50.1 µM | Potency [15] 50.1 µM

Oc1c(Cl)cc(Cl)cc1Cl
inactive: Potency [18] > 92 µM | Potency [19] > 92 µM | max response [16] -4.3% and -11%

O=C(CCl)c1ccccc1
active: Potency [19] 15.4 µM | Potency [3] 7.94 µM | Potency [11] 10 µM | Potency [12] 7.94 µM | Potency [13] 10 µM | Potency [14] 10 µM | Potency [15] 10 µM | Potency [16] 35.5 µM
inactive: outcome [4] | outcome [5] | outcome [6] | Potency [7] | caspase-3 activation [8] -9.68% | outcome [9] | Potency [10] | Potency [20] | max response [16] -16% | Potency [17]

O=[N+]([O-])c1cc(C(F)(F)F)cc([N+](=O)[O-])c1Cl
active: Potency [12] 31.6 µM | Potency [13] 31.6 µM | Potency [14] 31.6 µM | Potency [15] 31.6 µM
inactive: Potency [18] > 92 µM | Potency [19] > 92 µM | Potency [2] | outcome [4] | outcome [6] | Potency [7] | caspase-3 activation [8] -11.2% | outcome [9] | Potency [10] | Potency [20] | Potency [17]

c1ccc2cc3c(cc2c1)-c1cccc2cccc-3c12
inactive: Potency [18] > 92 µM | Potency [19] > 92 µM | Potency [2] | Potency [3] | outcome [4] | outcome [5] | outcome [6] | Potency [7] | caspase-3 activation [8] -1.28% | outcome [9] | Potency [10] | Potency [11] | Potency [12] | Potency [13] | Potency [14] | Potency [15] | Potency [20] | max response [16] 4.38% and -18.8% | Potency [17]

Cc1ccc2ccccc2c1C
inactive: Potency [18] > 92 µM | Potency [19] > 92 µM | max response [16] 5.03%

N#CC(Cl)Cl
inactive: Potency [18] > 92 µM | Potency [19] > 92 µM | Potency [2] | Potency [3] | outcome [4] | Potency [7] | outcome [9] | Potency [10] | Potency [11] | Potency [20]
active: caspase-3 activation [8] 72.2% | Potency [12] 12.6 µM | Potency [13] 15.8 µM | Potency [14] 25.1 µM | Potency [15] 12.6 µM | Potency [16] 14.1 µM | Potency [17] 44.7 µM

Oc1c(Br)c(Br)c(Br)c(Br)c1Br
inactive: Potency [19] 57 µM | Potency [2] | outcome [4] | outcome [5] | outcome [6] | Potency [7] | outcome [9] | Potency [10] | Potency [11] | Potency [12] | Potency [13] | Potency [14] | Potency [15] | Potency [20] | max response [16] -15.8% | Potency [17]

CN[C@@H](C)[C@@H](O)c1ccccc1
active: Potency [1] 1.58 µM

Nc1ccccc1C(=O)OCCc1ccccc1
inactive: Potency [18] > 92 µM | Potency [19] > 92 µM | Potency [2] | Potency [3] | outcome [4] | outcome [5] | outcome [6] | Potency [7] | caspase-3 activation [8] -6.67% | outcome [9] | Potency [10] | Potency [11] | Potency [12] | Potency [13] | Potency [14] | Potency [15] | Potency [20] | Potency [17]
